# Source: PubChem BioAssay (Broad Institute)
# TcdB GH inh – TcdB glycohydrolase inhibition | P18177 | hit rate 0.24% among 350,000 | TcdB glycohydrolase enzymatic assay, plate reader | AID 652162 | inhibition, % at 9.99 µM; in the data active = inhibition above about 10%
# BH1578 lux ind – induces V. cholerae light production without autoinducers; V. cholerae BH1578 lux reporter, luminescence, 6 h; activation, % at 18.7 µM; hit rate 0.16% among 350,000; in the data active = activation mostly above about 9.7%, no sharp cut-off
# FadD28 FP inh – blocks FadD28 binding to the bisubstrate probe; fluorescence polarization; inhibition, % at 12.5 µM; hit rate 0.22% among 360,000; in the data active = inhibition above about 8.5%, passing the limit was not always enough
# Y pestis TopoI – blocks Yersinia pestis topoisomerase I activity. activity, % at 10 µM. hit rate 0.064% among 360,000. AID 504884. Y. pestis Topo-I cleavage product accumulation, plate reader; in the data active = activity above about 50%, passing the limit was not always enough
# Mtb BioA inh – inhibitors of Mycobacterium tuberculosis BioA enzyme | inhibition, % at 9.99 µM | purified M. tuberculosis BioA enzyme, plate reader | hit rate 0.096% among 360,000; in the data active = inhibition above about 40%
# * marks the source's active call; other numbers are inactive results; i = inactive; u = inconclusive; x = no result given; ! = a repeat was not active. An excerpt weighted towards active compounds, which were near 0.58% of everything screened.
SMILES,TcdB GH inh,BH1578 lux ind,FadD28 FP inh,Y pestis TopoI,Mtb BioA inh
CC(C)N1CCc2c(sc(NC(=O)c3cc4cc([N+](=O)[O-])ccc4s3)c2C(N)=O)C1,1.6,-0.3,14.5*,-25.3,0.0
Cc1[nH]nc(-c2ccc(O)cc2O)c1Oc1ccccc1,10.6*,i,-8.8,-4.5,2.6
COc1ccc(CNC(=O)CN(C(=O)c2snc(C(N)=O)c2N)c2ccc(F)cc2)cc1,-0.4,-0.4,-3.4,17.0,-3.4
COc1ccc2c3c(n(C)c2c1)[C@@H](CO)N(C)CC31CN(C(=O)c2ccccc2F)C1,0.3,x,x,x,x
Nc1ccc(NC(=O)c2ccc(C(=O)Nc3ccc(N)cc3)cc2)cc1,0.5,-0.4,0.0,-4.9,-0.1
NS(=O)(=O)c1ccc(-c2ccc(/C=C3\NC(=S)NC3=O)o2)cc1,-5.9,i,10.0*,-2.9,2.1
CCOC(=O)[C@@H]1[C@H]2COc3ccc(Br)cc3[C@H]2N2C(=O)N(c3ccc(F)cc3)C(=O)[C@]12C,0.8,i,-1.4,1.0,-1.6
CN(C(=O)COC(=O)C1=COCCO1)C1(C#N)CCCCC1,0.1,i,-1.0,-0.6,-4.2
Cc1nn(CCOc2ccccc2)c(=O)n1-c1ccc(Cl)cc1,15.5*,-3.3,-5.3,0.6,-0.4
C[C@H]1CCCCO[C@H](CN(C)C(=O)Nc2ccc(F)cc2)[C@@H](C)CN([C@@H](C)CO)C(=O)c2cc(NC(=O)Nc3ccc(F)cc3)ccc2O1,0.6,x,x,x,-1.9
C/C=C/c1ccccc1[C@H]1[C@@H](C#N)N(C(=O)CN2CCOCC2)[C@H]1CO,0.4,x,x,x,x
O=C(Nc1ccc(O)cc1)/C(=C\c1cccs1)NC(=O)c1ccccc1,19.1*,-0.6,-1.3,4.1,x
COc1cc(/C=C2/C(=O)NN(c3ccc(C)c(Cl)c3)C2=O)cc([N+](=O)[O-])c1O,-0.8,-0.3,29.9*,-11.3,0.5
CCOC(=O)c1c(-c2cccs2)csc1NC(C)=O,x,1.0,-1.0,15.9,x
Cc1ccc(-c2csc(NS(=O)(=O)c3cccc(F)c3)n2)o1,-0.8,-4.3,16.1*,7.2,3.0
O=C(O)c1cc(-c2ccc(/C=C3/SC(=S)N(Cc4ccccc4)C3=O)o2)ccc1Cl,-0.8,-0.3,27.9*,-8.3,-0.4
Cc1noc(C)c1NC(=O)N(C)C[C@H]1OCCCC[C@H](C)Oc2ccc(NS(=O)(=O)c3cn(C)cn3)cc2C(=O)N([C@H](C)CO)C[C@@H]1C,x,x,x,x,2.6
Nc1ccc(C(=O)c2ccc3c(c2)OCCO3)cc1N,13.6*,-1.0,-5.0,-3.6,0.2
CO[C@H]1CN(C)C(=O)c2cc(NC(=O)c3ccc(F)cc3)ccc2OC[C@H](C)NC[C@H]1C,x,x,x,x,0.9
CCCCCCCCCCCCCCCCn1cc[n+](C)c1,3.3,i,48.8*,-16.8,x
COc1cccc(C(=O)OCC(=O)Nc2cc(C)on2)c1OC,10.0*,i,-0.1,-2.7,-0.9
O=C(C[C@H]1CC[C@@H]2[C@H](COC[C@H](O)CN2S(=O)(=O)c2cccc(F)c2)O1)Nc1ccccc1,0.8,x,x,x,-4.0
CCCn1c(N2CCC(Cc3ccccc3)CC2)nc2c1c(=O)[nH]c(=O)n2C,x,0.4,-1.3,51.6*,2.8
Cn1c(=O)[nH]c(=O)c2c1[nH]c(=S)n2CCCc1ccccc1,12.2*,-0.3,-0.3,1.8,-2.3
C#CCOCCOCCOCCNc1nc(N2CCN(C(=O)CCCCCCCCCCNC(=O)[C@@H](CCSC)n3cc(CCO)nn3)CC2)nc(N2CCN(C(=O)CCCCCCCCCCNC(=O)[C@H]([C@@H](C)CC)n3cc(CCCCN=C(N)N)nn3)CC2)n1,x,-2.1,11.3*,20.4,0.6
SMILES,TcdB GH inh,BH1578 lux ind,FadD28 FP inh,Y pestis TopoI,Mtb BioA inh
COc1ccc(NC(=O)c2cc3c(-c4ccc(OC)c(OC)c4)nn(C)c3s2)cc1OC,x,-0.4,25.5*,-8.2,1.2
O=C(OCC(=O)N1CCCCC1)c1ccccc1SCC(=O)N1CCCCC1,15.9*,-2.7,-4.4,12.3,-1.6
C[C@@H]1CN([C@H](C)CO)S(=O)(=O)c2ccc(C#Cc3ccncc3)cc2O[C@H]1CN(C)C(=O)C1CCC1,0.9,x,x,x,1.3
CC(C)NC(=O)Nc1ccc2c(c1)CC(=O)N([C@H](C)CO)C[C@H](C)[C@@H](CN(C)Cc1ccc(C(F)(F)F)cc1)O2,0.0,x,x,x,10.5
CC(=O)c1c(C)[nH]c(C(=O)OCC(=O)Nc2cc(S(=O)(=O)N3CCCC3)ccc2Cl)c1C,x,i,-0.3,12.9,0.8
Oc1c(Cl)cccc1Cc1cc(Cl)cc(Cl)c1O,-0.2,-0.8,11.9*,-5.8,3.5
CO[C@H]1CN(C)C(=O)c2ccc(NC(=O)C3CCOCC3)cc2OC[C@H](C)N(Cc2nccs2)C[C@H]1C,1.5,x,x,x,-2.7
C[C@H](O)C#Cc1cnc2c(c1)C(=O)N([C@H](C)CO)C[C@H](C)[C@@H](CN(C)Cc1cccc(C(=O)O)c1)O2,0.4,x,x,x,-3.2
Cc1nn(-c2ccccc2)c(C)c1NC(=O)COC(=O)c1ccccc1,0.4,-0.6,-0.6,3.0,-2.7
CCCNC(=O)N1[C@@H](CO)[C@@H](c2ccccc2)[C@@H]1CNC(=O)c1cccc(F)c1,-0.2,x,x,x,-5.0
C[C@H](CO)N1C[C@H](C)[C@@H](CN(C)CC2CC2)Oc2cc(C#CC(C)(C)O)ccc2S1(=O)=O,-0.7,x,x,x,6.5
O=C(O)CC(C(=O)O)N1C(=O)/C(=C/c2ccc(-c3nc4ccccc4s3)o2)SC1=S (stereo not given),x,-2.6,29.2*,-14.2,-2.6
CCC(C)NC(=O)CSc1nc2cc(S(=O)(=O)N3CCOCC3)ccc2n1CC (stereo not given),10.9*,12.4,-2.1,2.0,x
COc1cc(/C=C2/C(=O)NN(c3cccc(C)c3)C2=O)cc([N+](=O)[O-])c1O,-1.1,i,u,-6.6,x
Brc1ccc(-c2cn3c(n2)SCC3)cc1,0.5,-0.6,0.0,10.5,-0.7
O=C(C1CCCC1)N1CC[C@H]2[C@H](CO)Nc3ccc(C4=CCCCC4)cc3[C@H]21,0.9,x,x,x,x
O=C(NCc1ccncc1)c1ccc(Cl)c(S(=O)(=O)N2CCCCC2)c1,1.1,i,0.4,-6.0,x
O=C(CCN1C(=O)C2C3C=CC(C3)C2C1=O)NC1CCCc2ccccc21 (stereo not given),x,66.5*,0.5,0.0,-0.7
COc1cccc(C(=O)Nc2ccc3c(c2)OC[C@H](C)NC[C@@H](C)[C@@H](OC)CN(C)C3=O)c1,-1.6,x,x,x,1.7
CCN1/C(=C/C=C/c2oc3ccc(-c4ccccc4)cc3[n+]2CC)Oc2ccc(-c3ccccc3)cc21,1.2,0.5,95.4*,12.1,-201.2
Cc1cccc(NC(=O)CN2C(=O)S/C(=C\c3cc(C)n(C)c3C)C2=O)c1,0.4,-0.2,33.6*,-4.3,7.6
O=C(C[C@@H]1CC[C@@H](NC(=O)c2ccccc2)[C@H](CO)O1)Nc1ccc(-c2ccccc2)cc1,0.1,x,x,x,-4.7
Cc1onc(-c2c(F)cccc2Cl)c1C(=O)Nc1nccs1,0.8,i,-1.6,5.3,-0.3
C[C@@H]1CN([C@@H](C)CO)C(=O)c2cccc(NC(=O)CCCCCC(=O)Nc3ccccc3N)c2O[C@H]1CN(C)CC1CCCCC1,0.7,x,x,x,x
CO[C@H]1CN(C)C(=O)c2cc(NC(=O)c3ccno3)ccc2OC[C@H](C)N(S(C)(=O)=O)C[C@H]1C,x,x,x,x,3.6
